Assay results published in PubChem BioAssay (EPA / NIEHS).
Activity calls are given as the source filed them. How the source made its calls: active means hit-call score of the fitted dose curve at least 0.9, where 1 is the maximum; inactive means score below 0.9.

Columns and labels:
[1] = ATG_GLI_CIS: Attagene CIS-FACTORIAL HepG2 Assay for human Zinc Finger Protein GLI1 (AID 2282945); settings: HepG2, Attagene cis-factorial reporter mRNA, GLI element; actives raise or lower the signal
Outline: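 Transiently transfected HepG2 cells report endogenous transcription factor activity via cis-element-driven reporter units. After 24 h compound exposure, reporter mRNA was measured by RT-PCR with capillary electrophoresis; bidirectional fitting against DMSO baseline.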

[2] = target: Bile acid receptor (Homo sapiens) (UniProt Q96RI1); assay: ATG_IR1_CIS: Attagene CIS-FACTORIAL HepG2 Assay for human Nuclear Receptor Subfamily 1 Group H Member 4 (NR1H4), IR1 submotif (AID 2282946); settings: IR1 reporter transcription, actives raise or lower the signal
Outline: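 Fluorescence of capillary-separated, HpaI-digested RT-PCR reporter products gave IR1-element mRNA induction in HepG2 cells 24 h after dosing. Endogenous transcription factors drove the cis-regulated reporters; activity was fitted bidirectionally against DMSO.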

[3] = ATG_GRE_CIS: Attagene CIS-FACTORIAL HepG2 Assay for human Glucocorticoid Response Elements (GRE) (AID 2282947); settings: HepG2 GRE cis-reporter, Attagene multiplex mRNA; actives raise or lower the signal
Outline: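 Read-out: fluorescent reporter-transcript fragments separated by capillary electrophoresis after RT-PCR. Transiently transfected HepG2 cells carrying cis-element-driven reporter units were dosed for 24 h; gain or loss of signal fitted against DMSO control.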

[4] = ATG_ISRE_CIS: Attagene CIS-FACTORIAL HepG2 Assay for human Interferon Regulatory Factor 1 (IRF1) binding to an Interferon-Stimulated Response Element (ISRE) (AID 2282948); settings: HepG2 ISRE cis-reporter (Attagene), mRNA transcription readout; actives raise or lower the signal
Outline: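 Uses HepG2 liver cells transfected with cis-regulated reporters and measures mRNA 24 h post-dosing through RT-PCR, primer-extension labelling and capillary electrophoresis, with DMSO as negative control.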

[5] = ATG_M_32_CIS: Attagene CIS-FACTORIAL HepG2 Assay for M32 Transcription Factor (Internal Marker) (AID 2282949); settings: HepG2 Attagene cis-factorial M32 reporter, mRNA; actives raise or lower the signal;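 further: background control marker of the multiplexed CIS panel rather than a real target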
Outline: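 Transient MRTU transfection of HepG2; 24 h compound treatment; TriZol RNA, oligo(dT) RT, reporter PCR, 6-FAM primer extension, HpaI cut, CE. Gain/loss of signal vs DMSO.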

[6] = ATG_M_06_CIS: Attagene CIS-FACTORIAL HepG2 Assay for M06 Transcription Factor (Internal Marker) (AID 2282950); settings: HepG2 Attagene CIS-FACTORIAL M06 internal marker reporter; actives raise or lower the signal
Outline: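 Terse: HepG2, transient MRTU transfection (FuGene 6), 24 h dosing; total RNA, oligo(dT) RT, PCR, FAM label, HpaI cut, capillary electrophoresis; bidirectional fit vs DMSO baseline; background-control endpoint.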

[7] = target: Hypoxia-inducible factor 1-alpha (Homo sapiens) (UniProt Q16665); assay: ATG_HIF1a_CIS: Attagene CIS-FACTORIAL HepG2 Assay for human Hypoxia Inducible Factor 1 (HIF1A) (AID 2282951); settings: HepG2 Attagene cis-factorial HIF1a reporter transcription; actives raise or lower the signal
Outline: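 HepG2, transient cis-reporter library, 24 h dosing. RNA → RT (oligo dT) → PCR → 6-FAM primer extension → HpaI → CE. Bidirectional curve fit vs DMSO.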

[8] = target: Hepatocyte nuclear factor 6 (Homo sapiens) (UniProt Q9UBC0); assay: ATG_HNF6_CIS: Attagene CIS-FACTORIAL HepG2 Assay for human Hepatocyte Nuclear Factor 6 (HNF6) (AID 2282952); settings: HepG2 Attagene cis-factorial HNF6 reporter transcription; actives raise or lower the signal
Outline: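 Using cis-element reporters in HepG2 liver cells, the assay tracks endogenous factor-driven transcription 24 h post-dosing. Signal comes from 6-FAM-labelled, HpaI-digested RT-PCR fragments, with gain or loss scored against DMSO.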

[9] = target: Heat shock factor protein 1 (Homo sapiens) (UniProt Q00613); assay: ATG_HSE_CIS: Attagene CIS-FACTORIAL HepG2 Assay for human Heat Shock Transcription Factor 1 (HSE) (AID 2282953); settings: HepG2 HSE cis-reporter, Attagene RNA transcription; actives raise or lower the signal
Outline: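 Read-out: fluorescence of reporter-specific RT-PCR fragments separated by capillary electrophoresis. HepG2 carrying transfected cis-element reporter units; 24 h dosing; activity fitted in both directions relative to DMSO baseline.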

[10] = ATG_MRE_CIS: Attagene CIS-FACTORIAL HepG2 Assay for human Metal Responsive Element (MRE) (AID 2282954); settings: HepG2 MRE cis-reporter transcription, Attagene multiplex; actives raise or lower the signal
Outline: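 RT-PCR/capillary electrophoresis readout of reporter mRNA, 24 h post-dosing, in HepG2 cells transfected with multiplexed cis-regulated reporter constructs. Gain or loss of signal fitted bidirectionally against DMSO baseline.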

Measured: AC50

Hepatocyte nuclear factor 6 (Homo sapiens), sequence (Q9UBC0 whole entry, looked up, the tested form may be a part): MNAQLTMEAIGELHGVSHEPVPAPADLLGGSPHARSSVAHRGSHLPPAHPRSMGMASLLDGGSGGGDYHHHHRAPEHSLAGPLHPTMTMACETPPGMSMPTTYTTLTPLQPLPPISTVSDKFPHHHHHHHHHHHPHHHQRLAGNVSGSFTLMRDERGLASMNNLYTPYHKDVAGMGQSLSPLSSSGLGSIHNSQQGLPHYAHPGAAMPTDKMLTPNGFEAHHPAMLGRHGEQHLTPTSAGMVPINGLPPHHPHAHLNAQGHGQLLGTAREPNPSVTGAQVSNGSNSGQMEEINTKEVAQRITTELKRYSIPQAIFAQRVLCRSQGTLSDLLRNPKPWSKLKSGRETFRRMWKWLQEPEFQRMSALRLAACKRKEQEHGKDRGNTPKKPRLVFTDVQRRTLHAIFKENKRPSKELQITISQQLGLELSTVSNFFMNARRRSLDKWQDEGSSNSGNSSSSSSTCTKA
Heat shock factor protein 1 (Homo sapiens), sequence (Q00613 whole entry, looked up, the tested form may be a part): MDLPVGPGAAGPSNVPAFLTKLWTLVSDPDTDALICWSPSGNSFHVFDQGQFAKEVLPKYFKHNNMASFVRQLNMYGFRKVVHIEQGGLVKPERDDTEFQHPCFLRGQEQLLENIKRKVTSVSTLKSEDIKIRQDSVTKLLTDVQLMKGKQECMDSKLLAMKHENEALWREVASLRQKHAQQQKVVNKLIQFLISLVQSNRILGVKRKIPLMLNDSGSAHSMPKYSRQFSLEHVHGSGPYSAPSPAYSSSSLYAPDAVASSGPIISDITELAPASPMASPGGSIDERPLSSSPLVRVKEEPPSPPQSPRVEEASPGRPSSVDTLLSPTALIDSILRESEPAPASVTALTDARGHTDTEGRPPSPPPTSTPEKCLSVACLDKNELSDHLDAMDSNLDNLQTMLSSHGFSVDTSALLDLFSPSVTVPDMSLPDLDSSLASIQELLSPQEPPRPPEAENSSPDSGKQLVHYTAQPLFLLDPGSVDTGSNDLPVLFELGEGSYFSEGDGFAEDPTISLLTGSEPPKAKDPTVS
Hypoxia-inducible factor 1-alpha (Homo sapiens), sequence (Q16665 whole entry, looked up): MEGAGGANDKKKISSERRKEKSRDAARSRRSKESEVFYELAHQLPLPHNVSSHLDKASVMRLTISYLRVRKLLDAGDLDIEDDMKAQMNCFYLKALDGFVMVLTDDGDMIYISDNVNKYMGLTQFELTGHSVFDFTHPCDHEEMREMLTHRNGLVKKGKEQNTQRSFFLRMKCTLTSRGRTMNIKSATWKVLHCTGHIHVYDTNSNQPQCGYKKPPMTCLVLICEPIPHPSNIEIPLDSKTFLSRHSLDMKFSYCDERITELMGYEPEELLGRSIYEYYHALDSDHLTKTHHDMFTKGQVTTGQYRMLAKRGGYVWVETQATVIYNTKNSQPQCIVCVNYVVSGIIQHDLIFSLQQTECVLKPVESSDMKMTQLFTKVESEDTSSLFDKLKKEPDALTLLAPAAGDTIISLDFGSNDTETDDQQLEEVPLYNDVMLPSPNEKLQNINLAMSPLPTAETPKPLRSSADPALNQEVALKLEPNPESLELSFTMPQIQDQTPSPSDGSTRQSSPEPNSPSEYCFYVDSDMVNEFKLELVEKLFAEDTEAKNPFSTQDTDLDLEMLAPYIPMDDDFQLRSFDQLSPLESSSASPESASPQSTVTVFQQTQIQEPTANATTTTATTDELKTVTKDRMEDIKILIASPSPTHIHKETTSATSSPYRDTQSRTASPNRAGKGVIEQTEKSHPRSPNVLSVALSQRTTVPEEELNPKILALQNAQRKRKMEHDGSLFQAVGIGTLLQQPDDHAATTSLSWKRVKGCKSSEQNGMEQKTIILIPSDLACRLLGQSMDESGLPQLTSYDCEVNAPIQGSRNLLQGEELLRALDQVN
Bile acid receptor (Homo sapiens), sequence (Q96RI1 whole entry, looked up): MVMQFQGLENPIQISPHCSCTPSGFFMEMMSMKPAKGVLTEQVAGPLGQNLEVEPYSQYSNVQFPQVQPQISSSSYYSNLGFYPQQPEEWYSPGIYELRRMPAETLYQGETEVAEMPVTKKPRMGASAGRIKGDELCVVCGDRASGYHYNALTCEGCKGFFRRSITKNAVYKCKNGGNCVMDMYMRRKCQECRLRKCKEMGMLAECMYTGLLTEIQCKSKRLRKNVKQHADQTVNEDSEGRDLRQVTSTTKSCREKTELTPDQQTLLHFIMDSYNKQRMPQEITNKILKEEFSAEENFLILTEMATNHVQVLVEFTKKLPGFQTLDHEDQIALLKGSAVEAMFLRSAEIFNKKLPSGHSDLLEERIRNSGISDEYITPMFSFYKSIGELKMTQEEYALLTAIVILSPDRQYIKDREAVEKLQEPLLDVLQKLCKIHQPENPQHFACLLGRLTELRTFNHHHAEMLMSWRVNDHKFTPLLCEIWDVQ

CCc1occc(=O)c1O
inactive: all assays above

Nc1ccc(C(=O)O)cc1
inactive: all assays above

COc1ccc(C(=O)c2ccccc2)c(O)c1
active: [2] 151 µM | [10] 130 µM
inactive: all other assays above

O=S(=O)(O)c1ccc(Nc2nc(Nc3ccc(C=Cc4ccc(Nc5nc(Nc6ccc(S(=O)(=O)O)cc6)nc(N(CCO)CCO)n5)cc4S(=O)(=O)O)c(S(=O)(=O)O)c3)nc(N(CCO)CCO)n2)cc1
inactive: all assays above

C=CC(=O)O[C@H]1C[C@@H]2CC[C@@]1(C)C2(C)C
active: [1] 186 µM | [5] 150 µM | [9] 161 µM
inactive: all other assays above

CC1CCC(=O)C1=O (stereo not given)
inactive: all assays above

CCCCCCCOC(=O)c1ccc(O)cc1
active: [1] 45.7 µM | [2] 50.9 µM | [7] 59.9 µM | [10] 52.6 µM
inactive: all other assays above

CC(c1cc(C(C)(C)C)cc(C(C)(C)C)c1O)c1cc(C(C)(C)C)cc(C(C)(C)C)c1O
active: [2] 1.87 µM
inactive: all other assays above

Cc1cc(C)c(C=O)c(C)c1
inactive: all assays above

CCC(C)C(=O)OCCc1ccccc1 (stereo not given)
inactive: all assays above

Cc1cc(C)n(CO)n1
inactive: all assays above

Nc1ccc(C(=O)OCCCOC(=O)c2ccc(N)cc2)cc1
inactive: all assays above

CCCCCCOc1ccc(N)cc1
inactive: all assays above

CCc1cccc(C)c1N(C(=O)CS(=O)(=O)O)C(C)COC (stereo not given)
not listed: [7]
inactive: all other assays above

CCCCCCCC(=O)OCC
not listed: [5]
inactive: all other assays above

CCOC(=O)OC(=O)OCC
inactive: all assays above

CCCCC(C=O)CC (stereo not given)
not listed: [9]
inactive: all other assays above

CCOC(=O)C1=NOC(c2ccccc2)(c2ccccc2)C1
active: [7] 160 µM | [9] 143 µM
inactive: all other assays above

CC(C)(C)C1CCC(=O)CC1
active: [9] 156 µM
inactive: all other assays above

COC(=O)CC(C)CCC=C(C)C (stereo not given)
not listed: [5]
inactive: all other assays above

CCCCCC1=CCCC1=O
active: [5] 148 µM
not listed: [7]
inactive: all other assays above

Nc1ncnc2nc[nH]c12
not listed: [7]
inactive: all other assays above

CCCCCCCCCCCCCC(=O)OC(C)C
not listed: [5] | [7]
inactive: all other assays above

N=C1C=CC(=C(c2ccc(N)cc2)c2ccc(N)cc2)C=C1
active: [3] 23.9 µM | [4] 33.4 µM | [9] 42.5 µM | [10] 48.2 µM
not listed: [7]
inactive: all other assays above

CCc1cccc(CC)c1
inactive: all assays above

CC/C=C\C/C=C\C/C=C\CCCCCCCC(=O)OC
active: [2] 25.7 µM | [9] 74.9 µM
not listed: [7]
inactive: all other assays above
